# Experimental data reported in ChEMBL document CHEMBL3433997, “St. Jude Leishmania screening dataset” (2016).
# Assays:
# Assay type in all cases: functional
# [1] = target: Solute carrier family 2, facilitated glucose transporter member 1 (Homo sapiens) (UniProt P11166); test: ST_JUDE_LEISH: Cytotoxicity at 2uM final concentration against transgenic Leishmania Mexicana promastigotes LmGLUT1 that are glucose transport deficient and complemented with the human glucose transporter GLUT1. Activity is measured by DNA content using SYBR green in vitro
# [2] = target: Hexose transporter 1 (Plasmodium falciparum) (UniProt O97467); test: ST_JUDE_LEISH: Cytotoxicity at 2uM final concentration against transgenic Leishmania Mexicana promastigotes LmPfHT that are glucose transport deficient and complemented with the Plasmodium falciparum hexose transporter. Activity is measured by DNA content using SYBR green in vitro
# [3] = target: Glucose transporter (Leishmania mexicana) (UniProt O61059); test: ST_JUDE_LEISH: Cytotoxicity at 2uM final concentration against transgenic Leishmania Mexicana promastigotes LmGT2 that are glucose transport deficient and complemented with the L. Mexicana glucose transporter 2. Activity is measured by DNA content using SYBR green in vitro
# Sequence of Solute carrier family 2, facilitated glucose transporter member 1 (Homo sapiens) (P11166 whole entry): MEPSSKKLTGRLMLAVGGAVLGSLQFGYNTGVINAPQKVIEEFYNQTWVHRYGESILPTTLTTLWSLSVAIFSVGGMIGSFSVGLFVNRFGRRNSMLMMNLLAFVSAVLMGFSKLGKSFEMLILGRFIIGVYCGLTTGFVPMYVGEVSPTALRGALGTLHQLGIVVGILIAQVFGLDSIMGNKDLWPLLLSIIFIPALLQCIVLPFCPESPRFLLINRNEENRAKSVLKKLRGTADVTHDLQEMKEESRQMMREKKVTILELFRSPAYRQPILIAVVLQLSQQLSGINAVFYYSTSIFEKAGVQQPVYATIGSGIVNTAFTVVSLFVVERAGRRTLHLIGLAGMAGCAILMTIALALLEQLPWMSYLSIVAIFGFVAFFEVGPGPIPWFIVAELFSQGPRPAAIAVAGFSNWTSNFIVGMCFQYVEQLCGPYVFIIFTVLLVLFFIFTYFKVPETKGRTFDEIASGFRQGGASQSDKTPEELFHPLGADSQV
SMILES,inhibition [1] [%],inhibition [2] [%],inhibition [3] [%]
NC(=O)c1cccc(Nc2nccc(Nc3ccc(Oc4c(Cl)cccc4Cl)c(Cl)c3)n2)c1,9.27,9.62,2.92
FC(F)(F)c1ccc2[nH]c(-c3cccc(-c4cccc(CN5CCN(c6ccncc6)CC5)c4)c3)nc2c1,1.83,2.18,3.38
COc1cccc(OC)c1OCCCON1C(=N)N=C(N)NC1(C)C,1.91,1.49,2.31
CN(C)c1ccc2c(c1)Sc1cc(N(C)C)ccc1N2C(=O)CCCC(=O)O,5.15,1.94,-0.96
COc1ccc(C2CCN(CCN3CCC(NC(=O)c4ccc(-c5cccc(C(F)(F)F)c5C(F)(F)F)cc4)CC3)CC2)c(OC)c1,0.36,1.29,-0.58
CCOC(=O)c1ccc(NC(=O)Nc2ccc(-c3ccc(-c4nc5cc(C(F)(F)F)ccc5[nH]4)cc3)cc2)cc1,-1.59,-0.19,1.54
CN(C)CCNCc1nc(-c2ccc3c(Nc4ccc(Cl)cc4F)ccnc3c2)cs1,9.87,8.58,10.1
CC(C)CN1CCN(c2nc(C#N)c3c(c2C(=S)NC2CCCCC2)CC(C)(C)OC3)CC1,0.49,-1.31,-1.75
